Results on 10 compounds are retold here after PubChem BioAssay (EPA / NIEHS).

SMILES strings stand for the structures. Inconclusive results are not listed. Active and inactive are the calls of the source. How the source made its calls, unless noted: active means hit-call score of the fitted dose curve at least 0.9, where 1 is the maximum; inactive means score below 0.9.

Assay [1] in a line: CCTE_Shafer_MEA_dev_per_burst_interspike_interval: CCTE's Neural Network Formation Assay for Burst Interspike Interval, Shafer Lab (AID 2284044).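 Further: mean spike spacing inside bursts as AUC over recordings on days 5 7 9 12.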 An outline of the steps: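 Primary rat cortical neurons on 48-well MEA plates, exposed from day 0 through day 12, treatment renewed at DIV 5 and 9. Within-burst interspike interval recorded days 5, 7, 9, 12, well-averaged, summarised as AUC; negative fit versus DMSO.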

Assay [2] is described as follows: CCTE_Shafer_MEA_dev_burst_duration_mean: CCTE's Neural Network Formation Assay for Mean Burst Duration, Shafer Lab (AID 2284045). The essentials:
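Rat cortical cultures, 1.5 x 10^5 cells/well with laminin drop; continuous dosing days 0–12, media plus treatment refreshed DIV 5, 9. AxIS adaptive spike detection; mean single-electrode burst duration, AUC over four recordings, negative direction vs DMSO.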

Assay [3] is described as follows: CCTE_Shafer_MEA_dev_interburst_interval_mean: CCTE's Neural Network Formation Assay for Mean Interburst Interval, Shafer Lab (AID 2284046).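 Further: well-mean interburst interval of bursting electrodes as AUC over four recording days; curve fitted for decrease in interburst interval relative to DMSO.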 The essentials:
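Developing rat cortical networks on 48-well MEAs receive compound from the day of plating. Burst intervals from each active electrode are averaged per well, and AUC over the recording days is fitted in the negative direction against DMSO.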

The nature of assay [4]: CCTE_Shafer_MEA_dev_inter_network_spike_interval_mean: CCTE's Neural Network Formation Assay for Mean Inter-network Spike Interval, Shafer Lab (AID 2284047). An outline of the steps:
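Rat cortical cultures, 1.5 x 10^5 cells/well on 48-well MEA plates; continuous exposure days 0–12, medium and compound refreshed DIV 5, 9. Mean time between consecutive network-spike peaks; AUC across DIV 5/7/9/12; DMSO baseline, negative fitting direction.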

A short description of assay [5]: CCTE_Shafer_MEA_dev_network_spike_number: CCTE's Neural Network Formation Assay for Number of Network Spikes, Shafer Lab (AID 2284048).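 Further: synchronized bursts across electrodes counted on days 5 7 9 12 and integrated as AUC.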 An outline of the steps:
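Rat cortical primary cultures on 48-well MEA (16 electrodes/well); continuous exposure DIV 0–12, full medium and treatment exchange DIV 5, 9. Readout: network spike count, AxIS adaptive detection, recordings DIV 5/7/9/12 collapsed to AUC; loss-of-signal fit, DMSO baseline.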

Assay [6] can be described thus: CCTE_Shafer_MEA_dev_network_spike_peak: CCTE's Neural Network Formation Assay for Mean Number of Electrodes in Network Spike, Shafer Lab (AID 2284049).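 On AC50: fitted for loss of signal meaning fewer electrodes in network spikes than DMSO.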 An outline of the steps: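 Network-spike peak electrode count from recordings on days 5, 7, 9 and 12 was combined as trapezoidal area under the curve. Rat cortical cultures were treated continuously from plating, with compound renewed at each feed (DIV 5, 9); fits versus DMSO.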

A short description of assay [7]: CCTE_Shafer_MEA_dev_spike_duration_mean: CCTE's Neural Network Formation Assay for Mean Spike Duration, Shafer Lab (AID 2284051).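 Further: mean network spike duration pooled as area under curve over DIV 5 to 12 recordings.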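 On AC50: potency for a decrease in mean network spike duration versus DMSO.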 The essentials:
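Readout is the average length of network spikes, clustered firing across electrodes, summed over DIV 5, 7, 9 and 12 as area under the curve. Neurons from rat cortex developed networks on MEA plates under continuous 12-day exposure.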

The nature of assay [8]: CCTE_Shafer_MEA_dev_network_spike_duration_std: CCTE's Neural Network Formation Assay for Standard Deviation of Network Spike Duration, Shafer Lab (AID 2284052).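 Further: hits are decreases in network spike duration SD versus DMSO vehicle.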 The essentials: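 Read-out is the trapezoidal area-under-the-curve across recordings made on days 5, 7, 9 and 12, fitted in the negative direction against DMSO baseline. Neurons were primary rat cortical cells treated from day 0, with treatment renewed at each feed.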

Assay [9] in a line: CCTE_Shafer_MEA_dev_per_network_spike_spike_number_mean: CCTE's Neural Network Formation Assay for Mean Number of Spikes in a Network Spike, Shafer Lab (AID 2284053). An outline of the steps: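 Continuous twelve-day exposure of developing rat cortical networks grown over 16 microelectrodes per well; spontaneous firing is captured at four time points, and the per-network-spike spike number is integrated over development by trapezoidal AUC.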

A short description of assay [10]: CCTE_Shafer_MEA_dev_per_network_spike_spike_percent: CCTE's Neural Network Formation Assay for Percent of Spikes in a Network Spike, Shafer Lab (AID 2284054). The essentials:
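Read-out: percent of spikes falling in a 0.05 s window at network-spike peak, from spontaneous MEA recordings on days 5, 7, 9 and 12; trapezoidal AUC; loss of signal versus DMSO. Rat cortical cultures, compound present throughout.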

Assay [11] can be described thus: CCTE_Shafer_MEA_dev_LDH: CCTE's Lactate Dehydrogenase Assay for Cytotoxicity in the Neural Network Formation Assay, Shafer Lab (AID 2284068; active means hit-call score of the fitted dose curve at least 0.9, where 1 is the maximum;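 further: exposure for twelve days from plating with re-dosing on DIV 5 and 9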). The essentials: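 Cytotoxicity companion to network-formation recordings: rat cortical neurons received compound over 12 days of development, re-dosed at DIV 5 and 9 feeds. Viability was inferred from LDH enzyme activity relative to DMSO.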

Assay [12] in a line: CCTE_Shafer_MEA_dev_mutual_information_norm: CCTE's Neural Network Formation Assay for Mutual Information Normalization, Shafer Lab (AID 2284091). An outline of the steps: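 Neurons from rat cortex were seeded at 1.5 x 10^5 cells/well onto PEI-coated MEAs in a laminin drop, then exposed to compound from day 0 for twelve days. Network recordings on four days gave mutual information, summarised by AUC relative to DMSO.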

Assay [13] is described as follows: CCTE_Shafer_MEA_dev_correlation_coefficient_mean: CCTE's Neural Network Formation Assay for Mean Correlation Coefficient, Shafer Lab (AID 2284093).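 On AC50: well mean pairwise spike train correlation integrated as AUC over recording days 5 to 12; potency fitted for loss of correlation relative to DMSO vehicle wells.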 An outline of the steps:
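Read-out: well-mean correlation coefficient of spike trains between electrode pairs, collapsed over four recording days as trapezoidal area-under-the-curve. Developing rat cortical neuron networks grown on MEAs received test chemical continuously from plating.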

For a further assay, the system named is DIO2 (gene 1734). The experiment in a line: CCTE_GLTED_hDIO2: CCTE's human Deiodinase 2 (DIO2) Inhibition Assay, Great Lakes Toxicology and Ecology Division (GLTED) Lab (AID 2284050; active means hit-call score of the fitted dose curve at least 0.9, where 1 is the maximum). An outline of the steps: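 Iodide released by human deiodinase 2 over 3 h with test chemical, measured spectrophotometrically via Sandell-Kolthoff cerium/arsenic reaction. Run n=3; inhibition referenced to DMSO.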

In the next assay the test system is DIO3 (gene 1735). Briefly: CCTE_GLTED_hDIO3: CCTE's human Deiodinase 3 (DIO3) Inhibition Assay, Great Lakes Toxicology and Ecology Division (GLTED) Lab (AID 2284055; active means hit-call score of the fitted dose curve at least 0.9, where 1 is the maximum;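 further: potency is for inhibition seen as loss of released iodide signal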). An outline of the steps: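 Inhibition is read as reduced iodide release, measured spectrophotometrically by the Sandell-Kolthoff cerium/arsenic reaction. Adenovirus-expressed human DIO3 enzyme is exposed to chemical for 3 h, n=3 plates. Iodinated chemicals, nitrite, iron or thiocyanate may interfere.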

Assay [14] can be described thus: CCTE_Mundy_HCI_hNP1_Pro_ResponderAvgInten: CCTE's Proliferation Assay in human neuroprogenitor cells, Mundy Lab (AID 2284224; active means hit-call score of the fitted dose curve at least 0.9, where 1 is the maximum;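 further: human neural progenitor cells hNP1 derived from WA09 embryonic stem cells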). The essentials: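 Proliferation read as average intensity of BrdU-positive cells, imaged at 26.25 h post-dosing: chemical exposure started after 40–44 h culture, BrdU during final 4 h, paraformaldehyde fixation. Positive-direction fit relative to DMSO.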

Assay [15] is described as follows: CCTE_Shafer_MEA_dev_bursting_electrodes_number: CCTE's Neural Network Formation Assay for Number of Bursting Electrodes, Shafer Lab (AID 2284043; active means hit-call score of the fitted dose curve at least 0.9, where 1 is the maximum). The essentials:
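Rat cortical primary neurons, 48-well MEA, 16 electrodes/well; dosing DIV 0–12, re-dosed with full media change DIV 5, 9. Recordings DIV 5/7/9/12, AxIS adaptive spike detector; bursting electrode = ≥1 burst/2 min. AUC across days; loss of signal vs DMSO.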

The nature of assay [16]: CCTE_Shafer_MEA_dev_AB: CCTE's Alamar Blue Assay for Cytotoxicity in the Neural Network Formation Assay, Shafer Lab (AID 2284083; active means hit-call score of the fitted dose curve at least 0.9, where 1 is the maximum;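 further: resazurin reduction fluorescence as viability of cultured neurons; twelve days of exposure from plating with re-dosing on DIV 5 and 9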). The essentials:
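Fluorescent resazurin reduction serves as the viability read-out, with DMSO as negative control and baseline. Cells were primary rat cortical neurons grown on MEA plates and dosed from day 0 to day 12, treatment renewed on DIV 5 and 9.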
On the technique in general: The colour change of resazurin is a common sign of viable cells or microbes.

Take `NC(=O)C(F)(F)C(F)(F)C(F)(F)C(F)(F)C(N)=O`: the compound was classed as inactive in assay [1], in [2], in assay [3], in [4], in assay [5] and in [6]. In addition, the call in assay [7], in [8], in [9], in assay [10], in assay [11] and in assay [12] was inactive. Besides, the call in assay [13] was inactive.
Turning to `O=C(O)C(F)(F)C(F)(F)C(F)(F)OC(F)(F)F`, the call in [1], in assay [2], in assay [3], in assay [4], in assay [5] and in [6] was inactive. In addition, the compound was classed as inactive in assay [7], in assay [8], in [9], in assay [10], in assay [11] and in [12]. Moreover, the compound was classed as inactive in assay [13].
With `CCN=c1cc2oc3cc(NCC)c(C)cc3c(-c3ccccc3C(=O)OCC)c-2cc1C`, the half-maximal activity concentration (AC50) in the assay on DIO2 (gene 1734) is 154 µM (active); in the assay with DIO3 (gene 1735), 157 µM (active).
Consider `NC(=O)C(F)(F)C(F)(F)C(F)(F)C(F)(F)C(F)(F)C(F)(F)C(F)(F)F`, for which the compound was classed as inactive in assay [14].
In the case of `OCC(F)(F)C(F)(F)C(F)(F)C(F)(F)C(F)(F)C(F)(F)C(F)(F)C(F)(F)CO`, the outcome in [15], in assay [1], in assay [2], in assay [3], in [4] and in assay [5] was inactive. The call in assay [8], in assay [9], in assay [10] and in [12] was inactive. Moreover, the concentration at half-maximal activity (AC50) is 22.5 µM (active) in assay [6]; 15 µM (active) in [7]; 23.3 µM (active) in assay [11]; 24.4 µM (active) in assay [16]; 24.1 µM (active) in assay [13].
`CO[Si](C)(CCC(F)(F)C(F)(F)C(F)(F)C(F)(F)C(F)(F)C(F)(F)F)OC`: the outcome in [1], in [2], in [3], in assay [4], in assay [5] and in assay [6] was inactive. Moreover, the outcome in assay [7], in [8], in [9], in assay [10], in assay [11] and in [12] was inactive. In addition, in assay [13], the compound was classed as inactive.
With `CCCCCCCCCCCCC[N+](C)(C)Cc1ccccc1`, the AC50 in the assay on DIO2 (gene 1734) is 22.2 µM (active); in the assay with DIO3 (gene 1735), 17 µM (active).
With `C=CC(=O)OCC(F)(F)C(F)(F)C(F)(F)C(F)(F)C(F)(F)C(F)(F)C(F)(F)C(F)F`, the concentration at half-maximal activity (AC50) in the assay with DIO2 (gene 1734) was 10.3 µM (active).
The same measure, in the same setting: with `O=S(=O)(Cl)C(F)(F)C(F)(F)C(F)(F)C(F)(F)C(F)(F)C(F)(F)C(F)(F)C(F)(F)F` the figure was 66 µM (active).
For the compound `FC(F)(F)C(F)(F)C(F)(F)C(F)(F)C(F)(F)C(F)(F)C(F)(F)CCI`, the compound was classed as inactive in [15], in assay [1], in [2], in assay [3], in assay [4] and in [5]. For the same compound, the compound was classed as inactive in assay [6], in assay [7], in assay [8], in assay [9], in [10] and in assay [11]. In addition, the compound was classed as inactive in assay [12] and in [13].

One may read the AC50 as the midpoint of the concentration-response curve, whichever way the signal moves.
